The list is not random: actives were taken first. Their share in the collection is about 4.1%.
KLF5 inhibitor: KLF5 expression inhibitors, primary screen, DLD-1 cells, luminescence; inhibition, % at 5 µM; 290,000 compounds, 0.23% hits; DLD-1 KLF5 promoter-luciferase reporter;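 active = inhibition above a per-plate limit of that plate's mean compound inhibition plus 3 SD, cut at about 60% in these data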;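 also: 0% = DMSO wells and 100% = LY294002 at 200 µM; higher means less KLF5 promoter-driven luciferase light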
aSyn 5UTR inh: MLPCN primary screen, SNCA 5' untranslated region; alpha-synuclein 5'UTR reporter, inhibitor activity; inhibition, % (tested at 7.5 µM); 300,000 compounds, 0.82% hits; in the data active = inhibition above about 60%;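 also: H4 neuroglioblastoma cells stably carrying SNCA 5'UTR luciferase fusion; 0% = DMSO wells and 100% = positive control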
Gli-Sufu antag: Gli-Sufu pathway antagonists, primary screen, luciferase luminescence, Sufu-KO-LIGHT cells, uHTS; 340,000 compounds, 0.74% hits; Sufu-KO-LIGHT fibroblasts, Gli luciferase reporter luminescence; inhibition, % at 5 µM;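 active = inhibition above about 55%, limit read from the data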;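 also: 0% = DMSO-treated cells and 100% = wells with medium but no cells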
Mdm2 MdmX PPI: inhibitors of human Mdm2-MdmX association, primary screen, cell-based, luminescence, split luciferase, SaOS-2, uHTS; SaOS-2 split-luciferase Mdm2/MdmX complementation; inhibition, % at 8 µM; 330,000 compounds, 3% hits;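 active = inhibition of at least 50% at 8 µM in the primary screen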
697 NFkB inh: inhibitors of PMA/ionomycin-induced NF-kB reporter, 697 cells, primary screen, B-cell NF-kB inhibitor project, cell-based, luminescence, uHTS | 330,000 compounds, 0.33% hits | inhibition, % at 4 µM | 697 B-cell NF-kB luciferase reporter, 16 h; in the data active = inhibition above about 35%
Jurkat NFkB inh: inhibitors of induced NF-kB luciferase reporter, primary screen, TCR NF-kB activation inhibitor project, cell-based, luminescence, uHTS | Jurkat, PMA/ionomycin-induced NF-kB luciferase reporter | inhibition, % at 4 µM | 330,000 compounds, 0.53% hits | AID 435003, 2010; in the data active = inhibition above about 50%
Mdm2 MdmX conf: Mdm2-MdmX complex disruptors, retested hits, confirmation, luminescence, single concentration | shares compounds with Mdm2 MdmX PPI | Mdm2-MdmX binding, luminescent assay | inhibition, % at 8 µM | AID 489028, 2010 | 10,000 compounds, 55% hits; in the data active = inhibition above about 40%
FLuc counter: full-length luciferase signal inhibition, confirmation, counter-screen for Mdm2/MdmX interaction inhibitor project, cell-based, single concentration, SaOS-2; shares compounds with Mdm2 MdmX PPI; 6,200 compounds, 77% hits; inhibition, % at 8 µM; SaOS-2 full-length luciferase counterscreen, luminescence;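 active = mean inhibition at 8 µM reaching about 37%, which flags the compound as non-specific, limit read from the data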;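 also: p53-null SaOS-2 cells with luciferase driven by a doxycycline-inducible promoter; compound on cells about two nights before reading with doxycycline added after day one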
* hit, by the source's call; · = no result shown.

SMILES	KLF5 inhibitor	aSyn 5UTR inh	Gli-Sufu antag	Mdm2 MdmX PPI	697 NFkB inh	Jurkat NFkB inh	Mdm2 MdmX conf	FLuc counter
COc1cc(/C=N/N=C(N)N)ccc1OCc1ccccc1Cl	-22	-28	6	100*	-32	41	39	74*
O=C(Nc1ccc(NC(=S)NC(=O)C(c2ccccc2)c2ccccc2)cc1)c1ccccc1	-9	8	47	51*	-60	17	49*	42*
C[C@@H]1CC=C[C@H]2[C@H]1C(=O)N(Cc1ccccc1)[C@H]2c1ccc2ccccc2c1Br	·	-6	8	84*	-165	29	27	·
O=C(c1cc(-c2ccccc2)nc2ccccc12)N1CCN(c2ccccc2O)CC1	3	2	13	24	-14	16	·	·
Oc1ccccc1-c1cc(-c2ccco2)[nH]n1	-75	-256	8	-54	-17	-26	·	·
CC1C2=C(CCCC2=O)N(c2cccc3ccccc23)C2=C1C(=O)CCC2	-4	·	·	·	·	·	·	·
CN1CCN(c2nc3ccccc3nc2C(C#N)C(=O)OC2CCCCC2)CC1 (stereo not given)	2	14	10	51*	13	6	31	84*
COc1cc(OC)cc(C(=O)NC(=S)Nc2nc(-c3cc4ccccc4o3)cs2)c1	-9	-22	-9	65*	-4	-20	0	·
CC(C)Cc1nnc(NC(=O)CCC(=O)NCCc2ccc(Cl)cc2)s1	-32	-7	-4	24	1	-13	·	·
Cc1ccc(C(=O)c2c(C)oc3c2C(=O)C(=O)c2ccccc2-3)cc1	-20	-21	-5	97*	11	-10	99*	42*
c1ccc(CN2CCN(c3ncccn3)CC2)cc1	-13	-14	-3	-17	3	9	·	·
CCCCn1c(=O)[nH]c(=O)c2c1nc(Cn1ncc(Cl)c(Cl)c1=O)n2CCC	50	-106	31	100*	3	18	93*	52*
CCOc1ccc(-c2cc(CCCC(=O)NCc3cccnc3)no2)cc1	-121	-5	4	13	35	-123	·	·
O=C(Nc1ccc(N2CCN(Cc3ccccc3F)CC2)cc1)c1ccc([N+](=O)[O-])o1	19	105*	42	81*	1	37	69*	16
O=[N+]([O-])c1cc(S(=O)(=O)C(F)(F)F)ccc1Sc1nc2ccccc2[nH]1	0	-20	-16	57*	-33	-34	12	·
COc1cc(C(=O)Nc2cc3c(cc2N2CCCCC2)n(C)c(=O)n3C)cc(OC)c1OC	-5	-79	44	78*	26	2	44*	72*
O=C1Nc2cc(C(=O)NCCCN3CCCC3)ccc2S/C1=C/c1ccccc1F	-17	-106	21	58*	-31	-12	14	·
O=C(Nc1ccc2c(c1)OCCO2)c1cccc(Cl)c1	-169	-225	-43	-79	-69	-137	·	·
CCc1ccc2[nH]c3nc(SCc4nnc(-c5ccccc5)o4)nnc3c2c1	-19	-7	-1	56*	-26	18	-6	·
CCCCC(CC)CNC(=O)CN1C(=O)NC2(CCc3ccccc32)C1=O (stereo not given)	-7	25	-14	5	-9	0	·	·
CCCCOc1ccc(C)cc1CN(CCO)CCO	-30	-4	4	20	7	-8	·	·
COc1cc2ccccc2cc1C(=O)NNC(=O)c1ccccc1O	7	50	·	56*	-23	3	48*	40*
O=C(OCC(=O)N1CCN(C(=O)c2ccco2)CC1)c1cc(-c2ccco2)nc2ccccc12	-2	-4	4	-5	17	18	·	·
CCC(C)n1c(SCC(=O)NC2CCS(=O)(=O)C2)nc2ccccc2c1=O (stereo not given)	·	-16	-3	-9	-25	6	·	·
O=C(c1ccccc1)c1nc[nH]c1C(=O)Nc1ccccc1	16	-91	3	50*	-6	-4	30	65*
SMILES	KLF5 inhibitor	aSyn 5UTR inh	Gli-Sufu antag	Mdm2 MdmX PPI	697 NFkB inh	Jurkat NFkB inh	Mdm2 MdmX conf	FLuc counter
CC1=CC(=O)C=C(C)C1=NOS(=O)(=O)c1ccccc1	0	12	4	·	·	·	·	·
O=C(CN1c2ccccc2Sc2ccccc21)NNC(=O)Nc1ccc(Cl)cc1	-15	11	-8	54*	7	15	36	54*
CCOC(=O)c1c(-c2ccc(OC)cc2)csc1NC(=O)COc1ccc2c(C)cc(=O)oc2c1	-6	43	17	61*	0	23	14	·
COc1ccc(NC(=O)C2CCCN(C(=O)Nc3ccc(F)cc3)C2)cc1OC (stereo not given)	0	-10	-5	-5	2	-19	·	·
CCOC(=O)C1=C(COC(=O)C2CC(=O)N(c3ccccc3F)C2)NC(=O)NC1C (stereo not given)	·	·	-6	-27	-25	-28	·	·
Cc1ccc(C)c(NC(=O)CCN2CCCCC2)c1	-20	13	6	3	2	-1	·	·
Nc1cc(Cl)ccc1C(=O)OCC(=O)NCC1CCCO1 (stereo not given)	·	·	5	1	10	-4	·	·
CCc1nc2ccccc2c(C(=O)OCC(=O)Nc2cccc(S(=O)(=O)N3CCOCC3)c2)c1C	-16	23	23	66*	4	32	75*	45*
O=C(NCC1CCCO1)C(=O)NCC1CCCN1S(=O)(=O)c1ccccc1 (stereo not given)	·	-4	-8	-9	-2	13	·	·
O=c1oc(-c2ccccc2)cc(Cl)c1Cl	-7	-198	-1	94*	16	8	81*	3
COc1cccc(NC(=O)Nc2nc(SC)ns2)c1	-159	-151	-85	-66	-132	-76	·	·
CCN1C(=O)/C(=C/C=C2/Sc3ccccc3N2CCO)SC1=S	-6	18	·	70*	15	-5	19	·
Cc1cccc(NC(=O)c2cc(-c3cccnc3)nc3c(C)cccc23)n1	-2	-20	6	50*	-8	10	2	·
CCOC(=O)c1ccc(NC(=O)CSc2ccc(-c3ccccn3)nn2)cc1	-38	12	-7	70*	-19	14	53*	59*

From PubChem
